# The list is not random: actives were taken first. Their share in the collection is about 12%.
# PI5P4K alpha inh – blocks human PI5P4K alpha kinase activity; max response, %; hit rate 1.2% among 330,000; AID 652105; PI5P4Kalpha enzyme, ADP-Glo luminescence, 60 min; hits give low values; active = max response of -50% or lower; inconclusive = between -30% and -50%; inactive = -30% or higher; note: value at the top dose of about 77 µM; % is set by controls: 0 for no effect and ±100 for the full control effect
#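 Human PI5P4Kalpha with substrate in 0.038 M HEPES pH 7.4, 0.28 mM EGTA, 0.1% CHAPS, 5% DMSO; reaction started with 5 microM ATP (final), 60 min at room temperature. ADP formed read by ADP-Glo luminescence.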
# HP1b binding inh – HP1-beta chromodomain-methylated histone interaction inhibition | AlphaScreen HP1-beta / biotin-H3K9me3 peptide binding | Potency, µM (series often up to 114 µM), inactives show top-dose activity change, negative = inhibition, actives largely listed as inhibitors | hit rate 0.56% among 390,000 | AID 540317; note: potency is the fitted concentration of half-maximal effect; nearly all actives have a fitted effect of over 70% in size
#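 Compound inhibition of the preformed complex between 50 nM HP1-beta and 50 nM biotinylated H3K9me3 peptide was read by AlphaScreen. Buffer was PBS pH 7.4 with 0.01% Tween-20. Incubations ran 30 min at room temperature, with 10 ug/mL donor/acceptor beads.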
# BAZ2B block – BAZ2B (human) inhibition; hit rate 4.4% among 360,000; AlphaScreen BAZ2B-H3K14Ac peptide displacement; Q9UIF8; Potency, µM (titrated, usually from 114 µM), inactives show top-dose activity change, negative = inhibition, actives largely listed as inhibitors; note: potency is the fitted concentration of half-maximal effect; % is set by controls: 0 for no effect and ±100 for the full control effect; nearly all actives have a fitted effect of over 60% in size
#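 AlphaScreen luminescence quantifies BAZ2B engagement of H3K14Ac peptide; the protein and biotinylated peptide are both at 50 nM final, buffer PBS pH 7.4 with 0.01% Tween-20, all steps at room temperature.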
# G9a block – G9a (human) methyltransferase inhibition | G9a H3K9 monomethylation, AlphaScreen, 2 h | Potency, µM (highest dose often 102 µM), for inactives: top-dose activity, negative = inhibition, hits mostly inhibitors | hit rate 8.8% among 350,000; note: potency is the fitted concentration of half-maximal effect; % is set by controls: 0 for no effect and ±100 for the full control effect; nearly all actives have a fitted effect of over 75% in size
#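 Using a bead-based AlphaScreen, monomethylated H3K9 product from 2 h room-temperature reactions (G9a 20 nM, peptide 500 nM, SAM 20 uM) was detected with 0.5 ug/mL rabbit anti-H3K9me1 antibody.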
# PLK1 PBD block – inhibitors of human PLK1 polo-box domain binding; P53350; Plk1 PBD binding of FITC phosphopeptide, fluorescence polarization; Potency, µM, for inactives: max response, negative = inhibition, usual class: inhibitors; hit rate 2.8% among 360,000; AID 720504; note: potency is the fitted concentration of half-maximal effect; series mostly up to about 57 µM; % is set by controls: 0 for no effect and ±100 for the full control effect; nearly all actives have a fitted effect of over 65% in size
# JMJD2A Tudor – blocks the human JMJD2A Tudor domain | O75164 | AlphaScreen JMJD2A-Tudor / H3K4me3 peptide binding | Potency, µM (titrated, usually from 114 µM), inactives show at the top dose activity change, negative = inhibition, actives largely listed as inhibitors | hit rate 4.4% among 390,000; note: potency is the fitted concentration of half-maximal effect; % is set by controls: 0 for no effect and ±100 for the full control effect; nearly all actives have a fitted effect of over 50% in size
# The depositor's hits bear a star; ? = inconclusive; nt = no result shown; [ ] = dose if it differs, or a comment. Unless noted, calls come from the whole dose curve; as a rule, active = well fitted curve in the direction sought with a large enough effect; inconclusive = small, poorly fitted or top-dose-only effect, or another doubt; inactive = no such curve, though single readings can be large; an effect the other way counts as inactive or inconclusive.
SMILES,PI5P4K alpha inh,HP1b binding inh,BAZ2B block,G9a block,PLK1 PBD block,JMJD2A Tudor
CCOc1cc(Br)cc(/C=C2\SC(=Nc3ccccc3)NC2=O)c1O,-62*,12%,-37%,nt,?,-31%
COc1cccc(Nc2nc(-c3cccc(N4C(=O)c5ccccc5C4=O)c3)cs2)c1,1,?,?,14µM*,?,?
Cc1ccc(NC(=O)Cn2ncc(Cl)c(Cl)c2=O)cc1S(=O)(=O)N1CCCCC1,-58*,15%,0%,?,-17%,-27%
CCCCc1ccc(NS(=O)(=O)c2cccc(C(=O)N3CCNC(=O)C3)c2)cc1,-1,29%,8%,-28%,-4%,-10%
CCOc1ccc(NC2=C(OC)C(=O)c3ccccc3C2=O)cc1,28,25µM*,10µM*,8.9µM*,4%,8.9µM*
CCN(C(=S)Nc1cc(S(=O)(=O)N2CCOCC2)ccc1Cl)c1cccc2ccccc12,-1,-24%,?,1.8µM*,-12%,-25%
COc1ccc(NC(=O)NCCN2CCc3ccccc3C2)cc1,2,16%,2%,?,0%,20µM*
CC(/C=N/n1c(-c2cccnc2)n[nH]c1=S)=C\c1ccco1,?,-33%,-35%,1.3µM*,?,4µM*
CCOC(=O)C1(Cc2ccccc2)CCCN(C(=O)c2cnn(CC)c2)C1 (stereo not drawn),3,19%,-20%,29%,24µM*,-34%
Cc1cc(=S)cc(C)n1CCCn1ccnc1,-1,18%,nt,25µM*,-1%,-20%
CCc1ccccc1NC(=O)C1CCN(C2=NS(=O)(=O)C(c3ccc(C)c(C)c3)=C2C)CC1,nt,1%,?,6%[59 µM],nt,-11%
O=C(Cc1ccc(F)cc1)Nc1ccc(Cl)cn1,-4,31%,-5%,nt,7%,-21%
CCOc1ccccc1N=NC1C(=O)N(C(N)=S)N=C1C (stereo not drawn),-4,-3%,7%,50µM*,-28%,-4%
CN(C)c1ccc(-n2cc3c(=O)n(C)c(=O)n(C)c3c2)cc1,?,?,35µM*,45µM*,-4%,?
CN1CCN(CCCCOc2ccccc2C=O)CC1,7,?,22µM*,nt,-12%,4µM*
COC(=O)c1cc(NC(=O)c2ccc3c(c2)N(Cc2cccc(Cl)c2)C(=O)c2ccccc2S3=O)cc(C(=O)OC)c1 (stereo not drawn),nt,14%,0%,6%[59 µM],nt,4%
Cc1cc(OCCOCCN2CCCC2)ccc1C(C)C,3,19%,?,20µM*,-13%,5µM*
CC1(C(=O)NS(=O)(=O)c2ccccc2Cl)CCN1C(=O)COc1ccc(Cl)cc1 (stereo not drawn),0,nt,nt,nt,-7%,nt
Cc1cc(C)n(-c2nc3cc(Cl)ccc3nc2Nc2ccc(CC(=O)O)cc2)n1,nt,54%,9%,16%[59 µM],nt,-6%
CCCNC(=O)c1ccc(C2SCC(=O)N2CCc2ccccc2)cc1 (stereo not drawn),3,18%,2%,45µM*,-15%,-16%
O=C(Nc1ccc(S(=O)(=O)N2CCCC2)cc1)c1ccc(OCC2CCCO2)cc1 (stereo not drawn),12,22%,-17%,-13%,0%,-10%
COc1ccc(C)cc1-n1c(-c2ccncc2)n[nH]c1=S,6,41%,1%,?,-1%,20µM*
CCOC(=S)N/C(=N\S(=O)(=O)c1ccccc1)c1ccccc1,-4,?,11%,10µM*,19µM*,-7%
CC(C)Sc1ccc(C(=O)Nc2ccc(F)cc2F)cn1,-18,0%,3%,22%,19µM*,-14%[11.4 µM]
CCOc1ccc(CC(=O)NCC(=O)NCc2cc(=O)n(C)c(=O)n2C)cc1,2,22%,12%,nt,-8%,-21%
SMILES,PI5P4K alpha inh,HP1b binding inh,BAZ2B block,G9a block,PLK1 PBD block,JMJD2A Tudor
CCC1CCC(C(=O)NNC(=O)c2cc(-c3ccco3)[nH]n2)CC1 (stereo not drawn),-8,19%,?,14µM*,-16%,-19%
C(=N\n1cnnc1SCc1ccccc1)/c1ccco1,1,26%,0%,56µM*,-10%,-23%
O=C(COc1ccccc1C(=O)c1cnn(-c2ccccc2)c1)Nc1ccccc1,22,13%,-1%,45µM*,-9%,-20%
CCOc1ccc(C(C)(N)C(=O)O)cc1 (stereo not drawn),nt,6%,-38%,?,-3%,3.5µM*
COc1ccc(-c2noc(CCC(=O)NC3CCCCCC3)n2)cc1,-1,31%,2%,8%,-11%,-13%
Cc1nc(SCC(=O)Nc2cc(Cl)ccc2[N+](=O)[O-])nc(C)c1C,-3,?,40µM*,?,-4%,?
COC(=O)CSc1nnc(CNC(=O)c2ccc(S(=O)(=O)N3CCCCC3)cc2)n1C,nt,17%,1%,5%,-1%,-14%
COc1ccc(OCC(=O)NC2CCCCCCC2)cc1,1,41%,3%,4%,-7%,-1%
Cc1cc(C)c2c(=O)cc(CSCC(=O)Nc3ccccc3Cl)[nH]c2c1,nt,28%[57 µM],0%,1%[59 µM],nt,-8%
O=[N+]([O-])c1ccc(CSc2nnc(-c3cccnc3)o2)cc1,8,15%,-21%,8%[59 µM],0%,-11%
CC[C@H](NC(C)C)[C@H](O)c1ccc(O)c2[nH]c(=O)ccc12,nt,nt,nt,17%[59 µM],nt,nt
N#Cc1cc2c(=O)n3ccccc3nc2n(-c2nnc(SCc3ccc(F)cc3)s2)c1=O,nt,46%,0%,0%[59 µM],nt,8%
CC(=O)C1=C(C)NC(SCC(N)=O)=C(C#N)C1c1sccc1C (stereo not drawn),nt,30%,0%,-25%[59 µM],-10%,?
O=C(Nc1ccc(F)cc1)Nc1ccc(Cl)cn1,nt,28%,-5%,1%[12.7 µM],-2%,3%
COc1ccccc1Cc1nnc(NC(=O)C2CCN(C(=O)c3ccco3)CC2)s1,-26,?,-20%,10µM*,27µM*,-11%
O=C1CCCCc2cc(O)c(O)cc21,-16,nt,nt,nt,?,nt
COc1ccc(Br)cc1CNc1ccc2[nH]c(=O)[nH]c2c1,0,?,40µM*,?,-5%,50µM*
O=C(/C=C/c1ccc(Cl)cc1)NC(=S)Nc1ccc(C(=O)O)cc1,-27,?,50µM*,?,30µM*,22µM*
O=C(CSc1nnc(-c2cccc(Br)c2)o1)N1CCNC1=O,3,48%,nt,nt,-8%,-8%
CCOC(=O)N1CCN(c2ncnc3c2[nH]c2ccc(F)cc23)CC1,12,25%,-3%,7%[59 µM],0%,3%

# Screens from PubChem.
